The structures appear in SMILES notation. This is part of a sample that, as a whole, favours compounds with a hit. Of some 79,000 tested, about 15% had one in any assay. A number with no mark means an inactive call. The source made the active and inactive calls. Cut-off read from the data, not from the text of the source: active = growth inhibition above about 70%; inactive = the rest.

Test [1] in a line: NCI Yeast Anticancer Drug Screen. Data for the rad50 strain (AID 155).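 Note: 0% = growth of vehicle-only cultures of the same strain.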 Particulars: S. cerevisiae rad50 strain growth inhibition, active compounds read high. In a few lines: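 Readout: growth inhibition relative to vehicle-treated cultures. Compound exposure was carried out in a genetically defined yeast strain deficient in DNA damage repair.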
A short description of test [2]: NCI Yeast Anticancer Drug Screen. Data for the mec2-1 strain (AID 157). Particulars: S. cerevisiae mec2-1 strain, active compounds read high. Summed up:
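Each compound was tested on mec2-1 yeast, a strain altered in DNA damage repair or cell cycle control. Growth inhibition is reported relative to vehicle.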

A short description of test [3]: NCI Yeast Anticancer Drug Screen. Data for the sgs1 mgt1 strain (AID 161).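 Note: 0% = growth of cultures given vehicle only.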 The following applies: S. cerevisiae sgs1 mgt1 strain, active compounds read high. Summed up:
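Test agents were incubated with a DNA-repair-mutant yeast strain. Growth was then read and compared against vehicle-treated controls.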

A short description of test [4]: NCI Yeast Anticancer Drug Screen. Data for the cln2 rad14 strain (AID 165).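 Note: 0% = growth equal to vehicle treated cultures.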 The following applies: S. cerevisiae cln2 rad14 strain, active compounds read high. In a few lines: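 Test compounds were added to cln2 rad14 yeast cultures; inhibition of growth was then determined by comparison with vehicle treatment.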
The nature of test [5]: NCI Yeast Anticancer Drug Screen. Data for the bub3 strain (AID 167). The following applies: S. cerevisiae bub3 mutant strain, active compounds read high. Summed up:
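Readout: yeast growth inhibition, expressed relative to vehicle-only wells. The test organism is a mutant strain from a panel with lesions in DNA repair or checkpoint genes.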

The nature of test [6]: NCI Yeast Anticancer Drug Screen. Data for the mlh1 rad18 strain (AID 175). Particulars: S. cerevisiae mlh1 rad18 strain growth inhibition, active compounds read high. Summed up:
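Inhibition values reflect reduced growth of mutant yeast versus vehicle-treated controls following compound exposure; the mutations affect DNA damage repair.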

[7] abbreviates: at 5.0 µM (retest, dose inferred, filed as 0.5).
Where [8] appears, read: at 50.0 µM (retest, dose inferred, filed as 5.0).

Turning to `Cn1nc(-c2ccc3c(c2)OCO3)[n+]([O-])c2c(=O)n(C)c(=O)nc1-2`, the growth inhibition in test [1] (setting [7]) was -2%; in test [1] (setting [8]), 79% (active); in test [1] (at 50.0 µM) it was 99.2% (active); in test [2] (setting [7]), -7%; in test [2] (setting [8]), 97% (active); in test [2] (at 50.0 µM) it was 99.7% (active). Moreover, the growth inhibition in test [3] (setting [7]) is 0%; in test [3] (setting [8]), 98% (active); in test [3] (at 50.0 µM), 99.5% (active); in test [4] (setting [7]), -6%; in test [4] (setting [8]), 97% (active); in test [4] (at 50.0 µM) it was 98.2% (active). Moreover, the growth inhibition was -8% in test [5] (setting [7]); 96% (active) in test [5] (setting [8]); 99.4% (active) in test [5] (at 50.0 µM); -7% in test [6] (setting [7]); 97% (active) in test [6] (setting [8]); 99.5% (active) in test [6] (at 50.0 µM).
For `CNC(=O)NN(C)C=O`, the growth inhibition is 0% in test [1] (setting [7]); 2% in test [1] (setting [8]); -12.1% in test [1] (at 50.0 µM); 4% in test [2] (setting [7]); 2% in test [2] (setting [8]); 45.5% in test [2] (at 50.0 µM). Moreover, the growth inhibition is 2% in test [3] (setting [7]); 1% in test [3] (setting [8]); -7.95% in test [3] (at 50.0 µM); -2% in test [4] (setting [7]); -4% in test [4] (setting [8]); 12.1% in test [4] (at 50.0 µM). The growth inhibition was -2% in test [5] (setting [7]); -5% in test [5] (setting [8]); -4.35% in test [5] (at 50.0 µM); -4% in test [6] (setting [7]); -3% in test [6] (setting [8]); -4.55% in test [6] (at 50.0 µM).
With `COc1ccc(C2COc3cc(OC(C)=O)c(OC(C)=O)cc3C2)cc1` (configuration not stated), the growth inhibition is -1% in test [1] (setting [7]); 93% (active) in test [1] (setting [8]); 96.1% (active) in test [1] (at 50.0 µM); 2% in test [2] (setting [7]); 95% (active) in test [2] (setting [8]); 95.9% (active) in test [2] (at 50.0 µM). Besides, the growth inhibition in test [3] (setting [7]) was 1%; in test [3] (setting [8]), 93% (active); in test [3] (at 50.0 µM), 95% (active); in test [4] (setting [7]) it was 4%; in test [4] (setting [8]) it was 93% (active); in test [4] (at 50.0 µM), 94.9% (active). Besides, the growth inhibition in test [5] (setting [7]) was 24%; in test [5] (setting [8]), 96% (active); in test [5] (at 50.0 µM), 97.1% (active); in test [6] (setting [7]), -3%; in test [6] (setting [8]), 94% (active); in test [6] (at 50.0 µM) it was 96.6% (active).
In the case of `NC(=O)C1C(=O)c2cccc3c2C1(Br)C(Br)CCC3` (configuration not stated), the growth inhibition was 12% in test [1] (setting [7]); 99% (active) in test [1] (setting [8]); 99.2% (active) in test [1] (at 50.0 µM); -5% in test [2] (setting [7]); 100% (active) in test [2] (setting [8]); 99.4% (active) in test [2] (at 50.0 µM). For the same molecule, the growth inhibition was 26% in test [3] (setting [7]); 100% (active) in test [3] (setting [8]); 99.5% (active) in test [3] (at 50.0 µM); 2% in test [4] (setting [7]); 98% (active) in test [4] (setting [8]); 98.8% (active) in test [4] (at 50.0 µM). The growth inhibition in test [5] (setting [7]) is 7%; in test [5] (setting [8]), 99% (active); in test [5] (at 50.0 µM), 99.2% (active); in test [6] (setting [7]), 12%; in test [6] (setting [8]), 99% (active); in test [6] (at 50.0 µM) it was 99.3% (active).
Take `CC[C@@H](C(=O)[C@@H](C)[C@@H](O)[C@H](C)CCc1ccc(C)c(O)c1C(=O)O)[C@H]1O[C@](CC)([C@H]2CC[C@](O)(CC)[C@H](C)O2)C[C@@H]1C`: the growth inhibition in test [1] (setting [7]) is 36%; in test [1] (setting [8]) it was 97% (active); in test [1] (at 50.0 µM) it was 89.7% (active); in test [2] (setting [7]) it was 48%; in test [2] (setting [8]), 98% (active); in test [2] (at 50.0 µM), 92% (active). The growth inhibition in test [3] (setting [7]) is 38%; in test [3] (setting [8]), 98% (active); in test [3] (at 50.0 µM), 91% (active); in test [4] (setting [7]), 71% (active); in test [4] (setting [8]), 99% (active); in test [4] (at 50.0 µM), 87.8% (active). Further, the growth inhibition is 65% in test [5] (setting [7]); 98% (active) in test [5] (setting [8]); 88.9% (active) in test [5] (at 50.0 µM); 35% in test [6] (setting [7]); 98% (active) in test [6] (setting [8]); 89.3% (active) in test [6] (at 50.0 µM).
As to `C=CCOc1ccc(/C=N/NC(N)=S)cc1`, the growth inhibition in test [1] (setting [7]) was 10%; in test [1] (setting [8]), 83% (active); in test [1] (at 50.0 µM), 88.3% (active); in test [2] (setting [7]), 13%; in test [2] (setting [8]) it was 81% (active); in test [2] (at 50.0 µM), 87.3% (active). The growth inhibition was 15% in test [3] (setting [7]); 78% (active) in test [3] (setting [8]); 44% in test [3] (at 50.0 µM); 6% in test [4] (setting [7]); 87% (active) in test [4] (setting [8]); 58.2% in test [4] (at 50.0 µM). Further, the growth inhibition in test [5] (setting [7]) was 5%; in test [5] (setting [8]), 91% (active); in test [5] (at 50.0 µM), 88.1% (active); in test [6] (setting [7]), 10%; in test [6] (setting [8]) it was 90% (active); in test [6] (at 50.0 µM), 52.1%.
For `CCCCCCC/C=C/C(=O)OC1C(OC2C(OC(CCCCCCC)CC(=O)OC(CCCCCCC)CC(=O)O)OC(C)C(O)C2O)OC(C)C(O)C1O` (configuration not stated), the growth inhibition in test [1] (setting [7]) is -18%; in test [1] (setting [8]), 70% (active); in test [1] (at 50.0 µM), 91.5% (active); in test [2] (setting [7]), -37%; in test [2] (setting [8]) it was 57%; in test [2] (at 50.0 µM) it was 81.8% (active). The growth inhibition in test [3] (setting [7]) was -27%; in test [3] (setting [8]) it was 62%; in test [3] (at 50.0 µM) it was 92.7% (active); in test [4] (setting [7]), -40%; in test [4] (setting [8]) it was 68%; in test [4] (at 50.0 µM), 90.1% (active). In addition, the growth inhibition was -42% in test [5] (setting [7]); 94% (active) in test [5] (setting [8]); 90% (active) in test [5] (at 50.0 µM); -34% in test [6] (setting [7]); 95% (active) in test [6] (setting [8]); 89.5% (active) in test [6] (at 50.0 µM).
Regarding `Cc1ccc(S(=O)(=O)CC(=O)CC(=O)C(=O)Nc2cc(C)ccc2C)cc1`, the growth inhibition is -1% in test [1] (setting [7]); 4% in test [1] (setting [8]); 34.2% in test [1] (at 50.0 µM); -2% in test [2] (setting [7]); -8% in test [2] (setting [8]); 9.95% in test [2] (at 50.0 µM). For the same molecule, the growth inhibition is -2% in test [3] (setting [7]); 0% in test [3] (setting [8]); 17.9% in test [3] (at 50.0 µM); -3% in test [4] (setting [7]); -1% in test [4] (setting [8]); 1.85% in test [4] (at 50.0 µM). For the same molecule, the growth inhibition in test [5] (setting [7]) was -2%; in test [5] (setting [8]) it was -2%; in test [5] (at 50.0 µM) it was -0.55%; in test [6] (setting [7]), -2%; in test [6] (setting [8]), -2%; in test [6] (at 50.0 µM), 12.6%.
For the molecule `O=[N+]([O-])C(/C=C(\Cl)n1nnc2ccccc21)=C(/Cl)n1nnc2ccccc21`, the growth inhibition in test [1] (setting [7]) is 25%; in test [1] (setting [8]), 36%; in test [1] (at 50.0 µM), -1.95%; in test [2] (setting [7]), 17%; in test [2] (setting [8]) it was 18%; in test [2] (at 50.0 µM), -3.7%. Moreover, the growth inhibition is 13% in test [3] (setting [7]); 26% in test [3] (setting [8]); 25.2% in test [3] (at 50.0 µM); 11% in test [4] (setting [7]); 11% in test [4] (setting [8]); 13.4% in test [4] (at 50.0 µM). The growth inhibition in test [5] (setting [7]) was 27%; in test [5] (setting [8]) it was 27%; in test [5] (at 50.0 µM), 14.4%; in test [6] (setting [7]), 22%; in test [6] (setting [8]), 35%; in test [6] (at 50.0 µM) it was 17.3%.
